Results taken from publication PMC4336329 (PLoS ONE, 2015).
In all, about 310,000 compounds went through this assay and about 14,000 (4.5%) showed an effect of 50% or more. The effect is printed as a negative number. The full list was thinned out, with strong results kept by preference.

The compounds below were run against human ether-à-go-go-related gene (hERG) potassium channel (human, UniProt Q12809) (assay: primary screen, population patch clamp on CHO cells stably expressing hERG; higher = less effect of the substance).
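Also: peak tail current of the secondary pulse compared with the same well before compound.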

human ether-à-go-go-related gene (hERG) potassium channel, sequence (Q12809 whole entry, looked up): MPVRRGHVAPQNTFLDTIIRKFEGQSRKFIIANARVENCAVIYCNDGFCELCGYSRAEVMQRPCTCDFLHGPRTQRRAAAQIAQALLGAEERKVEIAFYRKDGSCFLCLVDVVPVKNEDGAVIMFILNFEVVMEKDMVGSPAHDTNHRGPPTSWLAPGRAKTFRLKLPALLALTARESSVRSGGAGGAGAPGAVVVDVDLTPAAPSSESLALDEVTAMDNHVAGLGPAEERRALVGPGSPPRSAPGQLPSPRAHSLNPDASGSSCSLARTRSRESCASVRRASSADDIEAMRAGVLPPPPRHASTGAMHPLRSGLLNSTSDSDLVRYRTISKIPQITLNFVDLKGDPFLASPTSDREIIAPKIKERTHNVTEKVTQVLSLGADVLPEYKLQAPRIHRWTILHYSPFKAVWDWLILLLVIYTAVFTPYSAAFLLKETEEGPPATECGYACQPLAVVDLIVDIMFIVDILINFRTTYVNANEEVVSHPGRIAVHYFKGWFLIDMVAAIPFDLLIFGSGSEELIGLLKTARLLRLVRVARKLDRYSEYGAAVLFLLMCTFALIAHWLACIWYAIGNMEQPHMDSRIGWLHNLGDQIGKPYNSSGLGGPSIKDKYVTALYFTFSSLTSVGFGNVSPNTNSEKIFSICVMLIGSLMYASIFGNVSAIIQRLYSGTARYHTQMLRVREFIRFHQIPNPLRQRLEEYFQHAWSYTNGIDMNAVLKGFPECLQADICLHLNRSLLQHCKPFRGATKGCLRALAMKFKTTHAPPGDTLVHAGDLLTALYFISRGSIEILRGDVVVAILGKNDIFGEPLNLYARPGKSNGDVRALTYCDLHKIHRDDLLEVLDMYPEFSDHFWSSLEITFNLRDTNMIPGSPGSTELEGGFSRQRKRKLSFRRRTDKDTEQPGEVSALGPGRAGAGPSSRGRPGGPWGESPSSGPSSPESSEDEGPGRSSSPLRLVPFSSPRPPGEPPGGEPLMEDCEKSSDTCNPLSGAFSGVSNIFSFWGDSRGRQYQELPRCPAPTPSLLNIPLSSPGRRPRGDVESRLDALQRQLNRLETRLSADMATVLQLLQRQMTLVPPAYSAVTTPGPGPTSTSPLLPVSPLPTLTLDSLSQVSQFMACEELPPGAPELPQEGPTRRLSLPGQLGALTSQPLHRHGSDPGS

Row | SMILES | hERG current change (%, negative = inhibition) at 10uM
1 | Cn1c(NC(=O)c2ccco2)c(-c2ccccc2)c(=O)c2ccccc21 | 13.6%
2 | CCOC(=O)c1nc(C)sc1-c1ccnn1S(=O)(=O)c1cccc(Cl)c1 | -22.5%
3 | O=C(CN1CCCCC1)N/N=C/c1cccc(Cl)c1 | -35.6%
4 | CN(CC(=O)N1CCc2[nH]c3ccc(F)cc3c2C1)CC1OCCO1 | 5.81%
5 | CCCCCOC(=O)C1[C@H]2C(=O)N(Cc3cccs3)C[C@]23C=C[C@H]1O3 (stereo partly drawn) | 1.95%
6 | Cc1nnc(SCC(=O)N2CCc3ccccc3C2)n1-c1ccccc1 | -23.6%
7 | CC(=O)Nc1cc(C(=O)NCc2ccco2)ccc1Sc1ccc(C)cc1 | -17.8%
8 | COc1ccc(CC[NH+](C)CCCN2CC(c3ccccc3)CC2=O)cc1OC.O=C([O-])C(=O)[O-] (stereo not drawn) | -71.1%
9 | Cl.NS(=O)(=O)c1ccc(CCNCc2cccnc2)cc1 | 18.4%
10 | COc1ccc(NC(=O)CN2CCN(S(=O)(=O)c3ccc(C(C)C)cc3)CC2)cc1OC | -66.5%
11 | CC1(C)CC(=O)C2=C(C1)NC(=O)CC2c1cc(F)ccc1F (stereo not drawn) | -21.6%
12 | O=S(=O)(c1ccc(F)cc1)N1CCC(O)(c2ccc3c(c2)OCO3)CC1 | -42%
13 | CCOC(=O)C1(CCOC)CCN(C(C)CCc2ccc(OC)cc2)CC1 (stereo not drawn) | -71.1%
14 | Cc1nnc(NC(=O)c2cccc(F)c2)s1 | 4.08%
15 | O=C(O)c1ccc(Oc2ccc(S(=O)(=O)c3ccc(C(=O)O)c(C(=O)O)c3)cc2)cc1 | 9.42%
16 | Cc1nnc(SCC(=O)Nc2cccc(Cl)c2)n1CC1CCCO1 (stereo not drawn) | -7.41%
17 | CC(C)N1CCC(N2CCN(Cc3nc4ccccc4s3)CC2CCO)CC1 (stereo not drawn) | -33.4%
18 | Cc1ccn2c(CNC(C)c3cn(C)nc3C)c(C(=O)N3CCCCCC3)nc2c1 (stereo not drawn) | 0.193%
19 | COc1ccc(-c2nc(CN3CCCCC3c3cccnc3)c(C)o2)c(F)c1 (stereo not drawn) | -35.9%
20 | O=C(c1ccc(N2CCOCC2)c([N+](=O)[O-])c1)N1CCN(S(=O)(=O)c2cccs2)CC1 | -47.3%
21 | CCC(=O)NCCNc1nc2cc(C)cc(C)c2cc1C#N | 58.1%
22 | O=C(c1ccccn1)C1CCCN(Cc2cn[nH]c2-c2cc3ccccc3o2)C1 (stereo not drawn) | -70%

Row | SMILES | hERG current change (%, negative = inhibition) at 10uM
23 | CCC(C)c1ccc(S(=O)(=O)N2CCN(C(C)C(=O)NC3CCCC3)CC2)cc1 (stereo not drawn) | -79.1%
24 | NS(=O)(=O)c1ccc(Nc2ccc3nonc3c2[N+](=O)[O-])cc1 | 9.07%
25 | Cc1cc(N2CCN(C)CC2)nc2ccc(NC(=S)NCCCN3CCc4ccccc4C3)cc12 | -26.5%
26 | OC(COc1ccccc1CNCc1cccnc1)CN1CCc2ccccc2C1 (stereo not drawn) | -34.2%
27 | COC(=O)CSc1ncnc2c1sc1nc3c(cc12)COC(C)(C)C3 | 23.5%
28 | O=C(CN1CCN(S(=O)(=O)c2ccc(F)cc2)CC1)Nc1ccc2c(c1)OCCO2 | -10.9%
29 | CSc1nsc(SC)c1NC(=O)OCCc1ccccn1 | -6.18%
30 | CNC(=O)COC(=O)c1cc(NC(=O)c2ccco2)c(OC)c(OC)c1 | 2.4%
31 | COc1c(C)cccc1C(=O)Nc1cc(Cl)ccc1N1CCOCC1 | 7.1%
32 | Cc1ccc(S(=O)(=O)NNC(=S)Nc2c(Cl)cccc2Cl)cc1 | 16.8%
33 | CN(C)CCNc1nc(-c2ccco2)c2c(c1C#N)CC(C)(C)OC2 | -55.7%
34 | CCOc1ccccc1-n1c(CN2CCN(C(=O)c3ccco3)CC2)nc2ccccc2c1=O | -26.2%
35 | Cc1oc(-c2ccccc2F)nc1CN1CCC(C(=O)NCc2ccco2)CC1 | -38%
36 | Cc1ccc(OCCCn2ccnc2)c([N+](=O)[O-])c1 | -34.4%
37 | COc1ccccc1NCC(=O)n1nc(C)cc1C | 29.8%
38 | Cc1ccc(OCc2nnc(SCC(=O)N3CCc4ccccc43)n2C)cc1 | 16.4%
39 | Cc1ccc(OCC(=O)NC2CCCC2)c(C)c1 | 2.93%
40 | CC1CCCCN1CCCNC(=O)C1CCN(c2nc3ccccc3o2)CC1 (stereo not drawn) | -1.61%
41 | CN(C)S(=O)(=O)c1cccc(-c2nn(-c3ccccc3)cc2/C=C(/C#N)C(=O)NCc2ccco2)c1 | -26.9%
42 | CC(C)(C)c1ccc(OCC(=O)Nc2cccc(S(=O)(=O)NC3=NCCCCC3)c2)cc1 | -18.9%
43 | Cc1ccccc1NC1=NCC(C)S1 (stereo not drawn) | -2.32%
44 | COc1ccc(OCc2cc(C(=O)NCc3nc(C)cs3)no2)c(Cl)c1 | -17.2%

Row | SMILES | hERG current change (%, negative = inhibition) at 10uM
45 | CC1CCCCC1NC(=O)C1CCN(c2c3c(nc4ncnn24)CCC3)CC1 (stereo not drawn) | 4.49%
46 | COCCCNC(=O)COc1ccc(Br)cc1Cl | -7.88%
47 | CCc1nn(CC(=O)NCCCN2CCc3ccccc3C2)c(=O)c2cc3sccc3n12 | -70.2%
48 | Cc1cccc(CN2CCCC(C(=O)N3CCCCC3)C2)c1.O=C(O)C(=O)O (stereo not drawn) | 15.5%
49 | COCCn1cc(C(=O)NCc2ccco2)c2c3ccccc3n(C)c2c1=O | -20.6%
50 | O=C(CO/N=C/c1ccc(OC(F)F)cc1)NCc1ccc(F)cc1 | -79.2%
51 | CCc1n[nH]c(=S)n1/N=C/c1c(C)nn(-c2ccccc2)c1Cl | 21.4%
52 | CCCOc1ccc(NC(=O)CC2C(=O)N(CC)C(=S)N2CCCN2CCN(Cc3ccccc3)CC2)cc1 (stereo not drawn) | -50.5%
53 | Cc1ccc(C2(CCNCc3ccc(N(C)C)cc3)CCOC(C(C)C)C2)cc1 (stereo not drawn) | -64.1%
54 | CC(C)(C)C(=O)NC1CCSC1=O (stereo not drawn) | 8.46%
55 | O=C(c1ccco1)N1CCCSC1=Nc1ccccc1 | 12%
56 | CCOC(=O)CN1C(=O)Nc2ccc(Br)cc2C1c1ccccc1 (stereo not drawn) | -56.7%
57 | COc1ccc2[nH]c(=O)c(CN(C(=O)c3cccnc3)c3cccc(C)c3)cc2c1 | 11.5%
58 | COc1ccc(CNC(=O)C2COc3ccccc3O2)c(OC)c1 (stereo not drawn) | -26.4%
59 | CCOC(=O)C1=C(C)NC(SCC(N)=O)=C(C#N)C1c1cccs1 (stereo not drawn) | -13.2%
60 | Cc1oc2cc3oc(=O)c(CCC(=O)N4C[C@H]5C[C@@H](C4)c4cccc(=O)n4C5)c(C)c3cc2c1C | -54%
61 | O=S(=O)(c1ccccc1)N1CCN(C2CCN(Cc3ccccc3)CC2)CC1 | -64%
62 | COc1ccccc1N1CCN(CCC(=O)Nc2cccc(Cl)c2)CC1.Cl | -62.8%
63 | CCOc1ccc2oc(C(=O)NCc3ccccc3CN3CCCC3)c(C)c2c1 | -66.2%
64 | CCN(CC)C(=O)C1CCCN(c2ccc([N+](=O)[O-])cc2/C=N/NC(=O)c2cccc(O)c2)C1 (stereo not drawn) | -16.9%
65 | O=C(CN1CCN(c2ccccc2)CC1)N1N=CCC1c1ccccc1 (stereo not drawn) | 5.51%
66 | COc1ccccc1N(CC(=O)N1CCN(c2ccccc2)CC1)S(=O)(=O)c1ccc(C)cc1 | 17.5%

Row | SMILES | hERG current change (%, negative = inhibition) at 10uM
67 | Cc1cccc(NC(=O)CSc2nc3ccccc3o2)c1 | 3.5%
68 | COc1ccc(C(=O)N2CCN(c3ccc(NC(=O)c4cccnc4)cc3)CC2)cc1 | -53.7%
69 | CN1CCN(c2ccc(S(=O)(=O)N3CCCCC3)cc2[N+](=O)[O-])CC1 | -48%
70 | CCc1ccc(NC(=O)CSc2nc(=O)n(CCN(C)C)c3c2CCCC3)cc1 | -24.2%
71 | O=C(C[n+]1cc(-c2ccc(Cl)cc2)n2c1CCC2)Nc1nc(-c2ccccc2)cs1.[Cl-] | -0.843%
72 | COc1ccc(N2CCN(CC(=O)NC(C)c3ccccc3)CC2)cc1 (stereo not drawn) | 20.6%
73 | Cc1c(NS(=O)(=O)c2ccc(Cl)c(C(=O)OCC(=O)NCc3ccco3)c2)c(=O)n(-c2ccccc2)n1C | -51.9%
74 | Cc1cc(C)cc(C(=O)NCC(=O)OCC(=O)c2cc(C)n(CC(F)(F)F)c2C)c1 | 1.83%
75 | CC1CC(C)CN(CCCNC(=O)c2c(O)nc3ccccn3c2=O)C1 (stereo not drawn) | 6.75%
76 | COc1cccc(=O)c2c(C)oc(C)c12 | 3.11%
77 | CC1CCCC(C)N1CCCNC(=O)C1CCCN(c2ncnc3c2nc2n3CCCCC2)C1 (stereo not drawn) | 8.21%
78 | COc1cccc(N2CCN(C(=O)CCc3nnc4ccc(N5CCOCC5)nn34)CC2)c1 | -7.05%
79 | Cc1ccc2nc(SCC(=O)Nc3ccc(F)c([N+](=O)[O-])c3)[nH]c2c1 | -2.06%
80 | CN(C)C=Nc1ncc2c3ccccc3n(CCN(C)C)c2c1C#N | -15.7%
81 | CCN(CC)C(=O)c1cnn(-c2ccccc2)c1NC(=O)c1ccco1 | -12.8%
82 | Cc1ccc(NC(=O)c2ccc3nc(N4CCOCC4)sc3c2)c(Cl)c1 | 6.14%
83 | CCOC(=O)C1CCCN(CC(O)COc2cccc(C)c2)C1.Cl (stereo not drawn) | -23.7%
84 | NC(=O)c1ccc(Oc2ccc(C(N)=O)cc2)cc1 | 17.5%
85 | CC(OC(=O)c1ccc(NS(=O)(=O)c2ccc3[nH]c(=O)[nH]c3c2)cc1)C(N)=O (stereo not drawn) | 18.1%
86 | OC(CN1CCN(C(c2ccccc2)c2ccccc2)CC1)c1ccccc1 (stereo not drawn) | -30.8%
87 | CCOC(=O)c1ccc(NC(=O)CSc2nc(=O)n3cccc(C)c3n2)cc1 | -21.9%
